From PubChem
HEK cytotox = Cytotoxic Profiling in HEK 293 Cell Line of Diverse Libraries Using Quantitative High-Throughput Screening; AID 1345083, 2018; Potency, µM (highest dose often 115 µM), for inactives: at the highest dose activity change, negative = cytotoxicity, usual class: inhibitors; actives 6.6% (n = 94,000); HEK 293 viability, ATP luminescence (CellTiter-Glo), 48-72 h; further: on the % scale 0 is the no-effect control and ±100 the full control effect; nearly all actives have a fitted effect of over 60% in size
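ATP-coupled CellTiter-Glo luminescence served as viability read-out, recorded 10 min after reagent addition at room temperature. HEK 293 cells, 250 cells/well, had been incubated with pintool-transferred compound for 48 or 72 hr at 37 degree Celsius.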
SNCA expr inh = Primary qHTS assay for inhibitors of alpha-synuclein gene (SNCA) expression; Potency, µM (series often up to 57.2 µM), inactives show at the top dose activity change, negative = inhibition, usual class: inhibitors; actives 0.17% (n = 140,000); HEK-293 SNCA-luciferase knock-in, luminescence, 24 h;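 further: plate controls were DMSO cells for no effect and cell-free wells for full effect; nearly all actives have a fitted effect of over 45% in size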
HEK293 viab = GF-AFC viability counterscreen for inhibitors of alpha-synuclein gene (SNCA) expression; Potency, µM (highest dose often 57.1 µM), for the others: top-dose activity change, negative = cytotoxicity, most hits filed as cytotoxic; actives 0.12% (n = 150,000); HEK-293-SNCA-luc viability, GF-AFC fluorescence, 24 h;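 further: 0% = DMSO-treated cells and -100% = medium-only wells without cells; nearly all actives have a fitted effect of over 30% in size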
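HEK-293-SNCA-luc cells (1500/well) plated 24 h, then exposed 24 h to a dilution series; GF-AFC added 30 min at 37C, fluorescence 405/540 nm; normalised to medium-only and DMSO wells, Hill fit.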
Luciferase inh = Firefly luciferase inhibition profiling of diverse chemical library using quantitative high-throughput screening; Luciferin 4-monooxygenase (Photinus pyralis), P08659; purified P. pyralis luciferase, luminescence, biochemical; Potency, µM (top dose mostly 115 µM), most hits filed as inhibitors; actives 2.5% (n = 76,000); AID 1347043, 2019; further: on the % scale 0 is the no-effect control and ±100 the full control effect; nearly all actives have a fitted effect of over 65% in size
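Biochemical qHTS: compound (6-point titration) added to 10uM D-luciferin plus 10uM ATP in Tris acetate pH 7.5 buffer with Mg, Tween-20 and BSA, then purified enzyme at 10nM; light output imaged.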
NIH3T3 tox = Cytotoxic Profiling in NIH 3T3 Cell Line of Diverse Libraries Using Quantitative High-Throughput Screening. actives 4.3% (n = 94,000). NIH 3T3 viability, CellTiter-Glo ATP luminescence, 48-72 h. Potency, µM (titrated, usually from 96.7 µM), inactives show at the highest dose activity change, negative = cytotoxicity, most hits filed as inhibitors; further: on the % scale 0 is the no-effect control and ±100 the full control effect; nearly all actives have a fitted effect of over 55% in size
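ATP-dependent luminescence (CellTiter-Glo) served as the viability signal for NIH 3T3 cells treated with compound for 48 or 72 hr at 37 °C.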
hNpr1 antagonist = Natriuretic polypeptide receptor (hNpr1) antagonism - Primary qHTS; Atrial natriuretic peptide receptor 1 (Homo sapiens), P16066; HEK293 hNpr1 GloSensor cGMP, ANP-stimulated luminescence; Potency, µM (series often up to 46.3 µM), inactives show top-dose activity change, negative = inhibition, most hits filed as inhibitors; actives 1.6% (n = 76,000); AID 1347048, 2019; calls by dose curve; further: on the % scale 0 is the no-effect control and ±100 the full control effect; nearly all actives have a fitted effect of over 60% in size
Target sequence (P16066 whole entry, looked up): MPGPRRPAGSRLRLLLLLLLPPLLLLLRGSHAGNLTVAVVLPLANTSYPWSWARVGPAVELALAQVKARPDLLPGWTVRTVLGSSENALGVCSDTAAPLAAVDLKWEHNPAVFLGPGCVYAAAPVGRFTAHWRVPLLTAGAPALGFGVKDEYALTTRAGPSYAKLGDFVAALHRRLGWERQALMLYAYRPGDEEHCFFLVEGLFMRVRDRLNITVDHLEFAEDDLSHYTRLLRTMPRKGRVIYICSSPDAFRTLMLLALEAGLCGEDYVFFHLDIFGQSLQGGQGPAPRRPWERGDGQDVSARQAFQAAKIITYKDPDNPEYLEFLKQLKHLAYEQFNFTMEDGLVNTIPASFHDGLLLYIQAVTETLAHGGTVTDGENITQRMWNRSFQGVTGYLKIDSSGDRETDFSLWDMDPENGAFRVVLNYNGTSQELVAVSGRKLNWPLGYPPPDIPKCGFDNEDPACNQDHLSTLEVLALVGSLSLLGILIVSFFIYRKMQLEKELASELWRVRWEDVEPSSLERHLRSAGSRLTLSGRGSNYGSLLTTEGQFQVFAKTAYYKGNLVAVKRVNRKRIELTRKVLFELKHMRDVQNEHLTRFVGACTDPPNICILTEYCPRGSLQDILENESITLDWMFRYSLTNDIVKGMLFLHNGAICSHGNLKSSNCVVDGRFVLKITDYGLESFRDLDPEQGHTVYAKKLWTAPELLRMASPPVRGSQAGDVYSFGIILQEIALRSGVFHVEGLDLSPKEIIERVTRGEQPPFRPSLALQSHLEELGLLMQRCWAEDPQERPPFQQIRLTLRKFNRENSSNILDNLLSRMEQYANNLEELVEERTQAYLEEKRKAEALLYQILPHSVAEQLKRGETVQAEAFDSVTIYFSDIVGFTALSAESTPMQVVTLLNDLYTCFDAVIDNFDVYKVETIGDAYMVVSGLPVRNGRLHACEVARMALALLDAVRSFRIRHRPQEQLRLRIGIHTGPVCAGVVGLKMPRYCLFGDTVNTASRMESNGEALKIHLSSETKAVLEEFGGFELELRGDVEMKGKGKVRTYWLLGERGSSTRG
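HEK293 cells stably expressing human Npr1 and cGMP GloSensor pGS-40F, loaded 2 h with 2% GloSensor reagent, given compound 30 min at room temperature. Luminescence read before and 20 min after 0.1 nM hNppA.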
Npr1 antag conf = Natriuretic polypeptide receptor (hNpr1) antagonism - Confirmation; HEK293 hNpr1 cGMP GloSensor luminescence, ANP-stimulated; Potency, µM (highest dose often 57.6 µM), inactives show at the top dose activity change, negative = inhibition, usual class: inhibitors; actives 76% (n = 1,400); shares compounds with hNpr1 antagonist; calls by dose curve; further: nearly all actives have a fitted effect of over 70% in size
Npr2 selectivity = Natriuretic polypeptide receptor (hNpr2) antagonism - Subtype selectivity assay; actives 67% (n = 1,400); Potency, µM (titrated, usually from 57.6 µM), inactives show top-dose activity change, negative = inhibition, most hits filed as inhibitors; AID 1347046, 2019; HEK293 hNpr2 GloSensor cGMP luminescence, CNP-stimulated; shares compounds with hNpr1 antagonist; calls by dose curve; further: nearly all actives have a fitted effect of over 70% in size
FLuc counter = Natriuretic polypeptide receptor (hNpr1) antagonism - Confirmation firefly luciferase (FLuc) inhibition counterscreen; purified FLuc enzyme, luminescence, Km substrate; shares compounds with hNpr1 antagonist; actives 0.7% (n = 1,400); Potency, µM (doses to about 57.6 µM), for the others: top-dose activity change, negative = inhibition, usual class: inhibitors; AID 1347047, 2019; further: 0% is about no effect
GloSensor ctrl = Natriuretic polypeptide receptor (hNpr1) antagonism - Counterscreen GloSensor control cell line; AID 1347051, 2019; actives 69% (n = 1,400); HEK293 GloSensor cGMP, SNP-stimulated, luminescence; shares compounds with hNpr1 antagonist; Potency, µM (highest dose often 57.6 µM), for inactives: top-dose activity change, negative = inhibition, usual class: inhibitors; calls by dose curve; further: on the % scale 0 is the no-effect control and ±100 the full control effect; nearly all actives have a fitted effect of over 70% in size
* marks the source's active call; other numbers are inactive results; i = inactive; ? = inconclusive; / = not tested or not shown; [ ] = another dose, or the depositor's remark. Sampled rows, rich in hits. Any-hit rate of the full collection: about 7.4%. Unless noted, the call rests on the fitted dose curve; in most records, active means well fitted curve in the direction sought with a large enough effect; inconclusive means small, poorly fitted or top-dose-only effect, or another doubt; inactive means no such curve, though single readings can be large; an effect the other way counts as inactive or inconclusive. Potency means the concentration at half of the fitted maximal effect.

SMILES	HEK cytotox	SNCA expr inh	HEK293 viab	Luciferase inh	NIH3T3 tox	hNpr1 antagonist	Npr1 antag conf	Npr2 selectivity	FLuc counter	GloSensor ctrl
O=C(C1CCCN([S+](=O)([O-])c2cccc(C(F)(F)F)c2)C1)N1CCC(c2nc3ncccc3[nH]2)C1 (stereo not given)	?	1%	-5%	/	-27%	/	/	/	/	/
COc1cc(Cl)ccc1C(=O)N1CCN(c2cc(-c3cccs3)[nH]n2)CC1	25µM*	?	-13%	i	?	11µM*	19µM*	19µM*	2%	17µM*
O=C(Cc1c[nH]c2ncc(-c3ccccc3C(F)(F)F)cc12)N1CCOCC1	?	5%[87.6 µM]	-8%[87.6 µM]	i	?	2µM*	4.4µM*	8.9µM*	1%[86.2 µM]	4µM*
CSc1cccc(NC(=O)Cn2c(N3CCC(C)CC3)nc(C)cc2=O)c1	11µM*	-17%	?	i	11µM*	11µM*	12µM*	14µM*	0%	9.7µM*
O=C(Cn1ccn2nc3c(c2c1=O)CCCCC3)Nc1cc(F)ccc1F	?	0%	5%	i	-6%	11%	/	/	/	/
COc1ccc(-c2noc(CC3CCN(C(=O)c4ccc5c(c4)OCO5)CC3)n2)cc1	?	-3%	?	i	?	2.8µM*	5.4µM*	6.1µM*	1%	4.8µM*
Cc1ccc([S+](=O)([O-])N2CCC(C(=O)N3CCC(c4nc5ccncc5[nH]4)C3)CC2)cc1 (stereo not given)	i	13%	16%	/	-9%	/	/	/	/	/
COCc1nncn1C1CCN(S(=O)(=O)c2ccc(Br)s2)CC1	?	0%	-7%	/	?	/	/	/	/	/
O=C(CCC1CCCC1)N1CCC(Cc2nc(C3CCOCC3)no2)CC1	?	-23%	6%	i	?	10µM*	12µM*	17µM*	5%	12µM*
CC1=NS(=O)(=O)N(Cc2ccccc2)C=C1C(=O)OCc1noc(-c2ccc(C)c(C)c2)n1	?	-22%	-12%	i	?	11µM*	17µM*	?	-2%	15µM*
CCCS(=O)(=O)N1CCC(F)(c2nc(CCOC)no2)CC1	-3%	28%	3%	/	-26%	/	/	/	/	/
CC(C)NC(=O)c1ccc(-c2ccc(N3CCCCCC3)nc2)cc1	?	63%	-11%	i	?	?	/	/	/	/
CC1(C(=O)NCC2CC2)COCc2cnc(Nc3ccccc3)nc21 (stereo not given)	?	-16%[87.6 µM]	-7%[87.6 µM]	i	-13%[138 µM]	-5%[70.6 µM]	/	/	/	/
COc1ccc(-c2noc(CC3CCN(C(=O)C4CCN(C(=O)c5ccccc5)CC4)CC3)n2)cc1	?	-20%	-11%	i	?	8.9µM*	19µM*	17µM*	0%	12µM*
COc1cccc(-c2ccc(CN3CCCC(NC(=O)c4ccc(Cl)cc4)C3)cc2)c1 (stereo not given)	?	35%	-17%	/	?	/	/	/	/	/
Cc1ccc(-c2cc(N3CCC(CNC(=O)c4ccc[nH]4)CC3)n[nH]2)cc1	?	16%	7%	?	?	-1%	/	/	/	/
CC(C)CCNC(=O)C12CCCC=C1N(c1ccccc1)C(=O)CC2 (stereo not given)	-12%	-2%	-10%	/	-7%	/	/	/	/	/
COc1ccc(-c2cc(C(=O)N3CCN(C(C)=O)CC3)c3cnn(C)c3n2)cc1	i	1%	1%	/	-16%	/	/	/	/	/
CNC(=O)c1cc(C2CC2)nc2c1c(C1CCN(C(=O)CN(C)C)CC1)nn2C	0%	/	/	/	-3%	/	/	/	/	/
Cc1cccc(NC(=O)C23CCC=C2N(C2CCCC2)C(=O)CC3)c1 (stereo not given)	?	15%	-11%	/	-18%	/	/	/	/	/
CCC(C)NC(=O)N1CC(Oc2ccc(-c3noc(C4CCOCC4)n3)cc2)C1 (stereo not given)	?	?	-13%	i	?	7.9µM*	5.4µM*	6.1µM*	-8%	4.8µM*
CC1=NS(=O)(=O)N(C)C=C1C(=O)OCc1nc(C2CCCCC2)no1	-25%	-17%	10%	i	?	13µM*	22µM*	?	-8%	17µM*
O=C(NC1CCCCCC1)c1ccc2nc(-c3ccnc(Cl)c3)oc2c1	?	-24%[87.6 µM]	3%[87.6 µM]	/	-19%[138 µM]	/	/	/	/	/
CC(C)(C)C(=O)NC1CCCN(c2ccc3nnc(C4CC4)n3n2)C1 (stereo not given)	i	/	/	/	-5%	/	/	/	/	/
CCCCCC(=O)N1CCC(=O)N(CC(=O)OCC)c2ccccc2C(OC)C1 (stereo not given)	?	-3%[25.6 µM]	?	/	?	/	/	/	/	/
